Bioassay records: PubChem, National Center for Advancing Translational Sciences (NCATS)
ATXN2 expr inh = ATXN2 expression inhibition; AID 1745845; actives 0.72% (n = 360,000); Potency, µM (doses to about 57 µM), most hits filed as inhibitors; HEK-293 ATXN2-luciferase reporter, luminescence, 24 h; also: nearly all actives have a fitted effect of over 55% in size
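ATXN2-luciferase reporter cells (luciferase flanked by upstream and downstream ATXN2 gene portions) were treated 24 h at 37 °C with compounds at up to 57 uM. SteadyGlo luminescence gave expression; GF-AFC fluorescence gave viability.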
DT40 TDP1 CPT = DT40-hTDP1 cell growth loss with CPT; Potency, µM (series often up to 46.2 µM), hits mostly inhibitors; actives 12% (n = 420,000); chicken DT40 Tdp1-/-;hTDP1 cells + 20 nM CPT, ATP luminescence, 48 h; also: nearly all actives have a fitted effect of over 55% in size
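Cell growth measured by CellTiter-Glo luminescence after a minimum 48 h, 37 C compound exposure with 20 nM CPT in Tdp1-knockout DT40 cells stably expressing hTDP1, seeded 400/well; qHTS titration format.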
TGFb inhibitor = inhibitors of TGF-b signaling; HepG2 CAGA-GFP TGF-b/SMAD3 reporter, GFP fluorescence, 18 h; TGF-beta stimulated, 500 pg/mL final; actives 1.2% (n = 410,000); Potency, µM (series often up to 46.1 µM), usual class: inhibitors; also: nearly all actives have a fitted effect of over 65% in size
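First, reporter cells (HEPG2 CAGA-GFP) rested 2 h at 37 degrees C. Next, compounds were pinned in and TGF-beta added to 500 pg/mL final. After 18 h, GFP was imaged per cell and summed per well.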
ATXN viability = reduces viability in counter-screen for ATXN expression inhibitors. S2 cells (HEK-293 line with an ATXN2-luciferase reporter) viability, CellTiter-Fluor protease fluorescence, 24 h. Potency, µM (highest dose often 56.7 µM), most hits filed as cytotoxic. actives 0.49% (n = 400,000). AID 651635; also: nearly all actives have a fitted effect of over 40% in size
DT40 TDP1 no CPT = qHTS for Inhibitors of human tyrosyl-DNA phosphodiesterase 1 (TDP1): qHTS in cells in absence of CPT; DT40 Tdp1-/- hTDP1 cells, no CPT, ATP luminescence, 48 h; Potency, µM (highest dose often 46.2 µM), usual class: inhibitors; actives 15% (n = 420,000); AID 686978, 2013; also: nearly all actives have a fitted effect of over 55% in size
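Stably hTDP1-transfected Tdp1-null chicken DT40 cells were treated with library compounds minus camptothecin and grown for at least 48 hr at 37 °C, after which cellular ATP was quantified by luminescence.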
HepG2 tox = kills HepG2 cells in TGF-b inhibitor counter-screen | Potency, µM (titrated, usually from 46.1 µM), actives largely listed as cytotoxic | HepG2 CAGA-GFP viability, ATP luminescence, 18 h | actives 0.76% (n = 410,000)
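CellTiter-Glo luminescence gave cytotoxicity after 18 hours at 37 degrees C. The cells were HepG2 CAGA-GFP in 1% FBS DMEM, stimulated with 500 pg/mL TGF-beta after compound addition. %Activity was normalised to no-cell wells (complete cell-killing) and DMSO (no toxicity), and curves were fitted and classified.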
Numbers stand for hits; – = inactive; ? = inconclusive; · = no result given; [ ] = another dose, or the depositor's remark. Shown are actives, neighbours in structure and some others; about 17% of the full set was active somewhere. Calls follow the shape of the dose curve; as a rule, active = well fitted curve in the direction sought with a large enough effect; inconclusive = small, poorly fitted or top-dose-only effect, or another doubt; inactive = no such curve, though single readings can be large; an effect the other way counts as inactive or inconclusive.

SMILES	ATXN2 expr inh	DT40 TDP1 CPT	TGFb inhibitor	ATXN viability	DT40 TDP1 no CPT	HepG2 tox
Cc1ccc(-n2nc3c(=O)n(C(C)C(=O)NCc4ccccc4C)nc(C)c3c2C)cc1 (stereo unspecified)	·	?	?	·	23µM	–
COc1cccc(C(=O)NCc2ccc(-c3nc4ccccc4s3)cc2)c1	–	18µM	–	–	18µM	–
CC(C)c1ccc(NC(=O)Nc2nc(C(N)C3CCCCC3)cs2)cc1 (stereo unspecified)	?	?	22.4µM	?	?	10µM
COc1ccccc1Cn1cc(C(=O)c2ccc(Cl)cc2)c(=O)c2ccccc21	·	23.1µM	?	·	14.6µM	–
O=C(N/N=C/c1ccc([N+](=O)[O-])o1)c1cc(-c2ccncc2)nc2ccccc12	?	7.1µM	–	?	3.2µM	–
CCc1ccccc1NC(=O)CCc1c(C)nn(-c2ccc(N3CCOCC3)nn2)c1C	–	–	–	–	–	–
Cc1ccc(-n2c(-c3ccc(Cl)cc3)c[n+]3c2CCC3)cc1	–	3.26µM	–	?	3.26µM	–
COc1ccccc1NC(=O)N1CCC(NC(=O)C2CCCCC2)CC1	–	–	–	–	–	–
COc1cc2c3c(c1)C(C)=CC(C)(C)N3C(=O)C2=O	·	0.73µM	?	–	0.82µM	–
CC1CCN(C(=O)CN2c3ccc(Br)cc3-c3ccccc3S2(=O)=O)CC1	–	13µM	–	?	21µM	–
COc1ccc2cc(C3CC(c4ccco4)=NN3S(=O)(=O)c3ccccc3)c(Cl)nc2c1 (stereo unspecified)	–	?	–	–	15µM	–
C[C@]12CC[C@@H]3c4ccc(O)cc4CC[C@H]3[C@H]1C[C@@H](O)[C@H]2O	–	·	·	·	·	·
CCCCn1c(N)c(N(CC(C)C)C(=O)COC(=O)Cc2c(C)nc3ccccc3c2C)c(=O)[nH]c1=O	–	–	–	–	–	–
Cc1cccc(C(=O)OCC(=O)N2CCCCCC2)c1C	–	?	–	–	20.6µM	–
COc1ccccc1CNc1ncnc2cc(Cl)ccc12	–	?	?	–	?	–
Cc1ccc(NC(=O)C2CCCN(C(=O)c3ccc(Cl)cc3)C2)cc1C (stereo unspecified)	–[11.3 µM]	4.11µM	–	?	2.91µM	–
Cc1cc(Br)cc2c(C(=O)OCC(=O)c3ccccc3)cc(-c3ccccc3)nc12	–	–	–	–	–	–
O=C1CCCN1C(=O)COc1ccccc1[N+](=O)[O-]	–	–	–	–	–	–
COc1ccc(C(=O)NCCc2sc(-c3ccc(Cl)cc3)nc2C)c(OC)c1	?	16µM	?	?	?	–
Cc1c(CCO)c(=O)n(-c2ccccc2)n1S(=O)(=O)c1c(Cl)cc(Cl)cc1Cl	–	–	–	?	–	–
Cc1ccsc1C(=O)OCC(=O)Nc1cccc(S(=O)(=O)N2CCCCC2)c1	·	?	–	?	?	–
CN1c2ccsc2/C(=N/Nc2ccc(F)cc2)CS1(=O)=O	–[11.3 µM]	2.06µM	–	–	2.59µM	–
Cc1c2cnn(CC(=O)NCc3ccccc3)c(=O)c2c(C)n1Cc1cccc(Cl)c1	·	4.61µM	?	·	3.26µM	–
C=CCN1C(=O)c2ccc(C(=O)OCC(=O)N3CCN(c4ccccc4)CC3)cc2C1=O	–	–	–	–	–	–
CC(=O)c1cccc(NC(=O)COC(=O)COc2ccccc2C)c1	·	–	–	–	–	–
SMILES	ATXN2 expr inh	DT40 TDP1 CPT	TGFb inhibitor	ATXN viability	DT40 TDP1 no CPT	HepG2 tox
CS(=O)(=O)Nc1cccc(-c2ccc3ncnc(NC4CCNCC4)c3c2)c1	·	–	·	·	–	·
CCOC(=O)c1[nH]ncc1CN1CCc2ccc(NC(=O)C3CCCO3)cc2C1 (stereo unspecified)	–	–	–	–	–	–
Cc1ccc([N+](=O)[O-])cc1NC(=S)NCCc1ccccc1	–	?	–	–	–	–
Cn1c(-c2ccc(Br)o2)nc2ccccc21	–	11µM	?	–	10µM	–
CCc1noc(C)c1C(=O)OC(C)C(=O)c1c(C)[nH]c2ccccc12 (stereo unspecified)	·	16µM	–	–	?	–
Cc1ccc2nc(Nc3ccccc3)c(C=O)c(=O)n2c1	–	–	–	–	–	–
Nc1cc(=O)[nH]c(SCC(=O)Nc2ccc(Oc3ccccc3)cc2)n1	–	–	–	–	?	–
FC(F)(F)c1ccc(C2[C@H]3CN(Cc4ccc(-c5ccccc5)cc4)[C@H](c4ccccc4)C34CC2(c2cccnc2)C4)cc1 (stereo partly specified)	–	?	?	–	?	–
O=C(Cn1ncc2c3ccccc3n(Cc3ccc(Cl)cc3)c2c1=O)NC1CCCCCC1	–	–	–	–	–	–
CCC(CN)=C(c1ccccc1)c1ccccc1	?	·	·	–	·	·
Cc1ccccc1NC(=O)Nc1nc(C(N)C2CCCCC2)cs1 (stereo unspecified)	?	23.1µM	?	–	?	–
CCc1ccc(CNC(=O)CN2C(=O)CCn3nc(-c4cn(C)c5ccccc45)cc32)cc1	–	16.4µM	–	–	–	–
Cc1ccc(C(=O)NNC(=O)c2ccc3ncccc3c2)cc1	–	–	–	–	–	–
CCN(CC)S(=O)(=O)c1ccc(N2CCOCC2)c(NC(=O)c2ccccc2)c1	–	?	–	–	?	–
COc1ccccc1Cc1c(-c2ccc(Cl)cc2)nc2c(Cl)cc(C(F)(F)F)cn12	–	–	·	–	–	·
CC1=NN(C(=O)Cn2nc([N+](=O)[O-])c(Br)c2C)C(O)(C(F)(F)F)C1 (stereo unspecified)	–	23µM	–	–	21µM	–
CC1=Nc2cc(C(=O)O)ccc2Sc2ccc(Br)cc21	–	–	–	–	–	–
CN(C)CCNC(=O)c1coc(=O)c(Br)c1	–	2.31µM	–	–	5.8µM	–
Cc1nc(/C=C/c2ccccc2)[nH]c(=O)c1-c1ccccc1	–	10.3µM	–	–	?	–
COc1ccc(Nc2ncnc3ccc(C)cc23)cc1	·	?	–	–	?	–
Cc1ccc(-n2c(COc3ccccc3)n[nH]c2=S)cc1	–[11.3 µM]	–	–	–	–	–
NC(=O)/C(=C/c1cccnc1)NC(=O)c1ccccc1	–	–	–	–	–	–
Cc1c(C(=O)N(Cc2ccco2)Cc2ccccc2Cl)oc2ccc(F)cc12	–	?	?	–	15µM	–
O=C(CC12CC3CC(CC(C3)C1)C2)N/N=C/c1ccc([N+](=O)[O-])o1	–	9.2µM	?	–	23.1µM	–
O=C(c1ccc2c(c1)OCO2)C1CCCN(Cc2cc(F)ccc2-n2cccn2)C1 (stereo unspecified)	–	–	–	–	–	–
CC1CCCCC1NC(=S)Nc1ccc(SC(F)F)cc1 (stereo unspecified)	?	?	?	?	?	–
